# Structures can show the parent of a compound that is named as a salt.
# Key:
# Assay in all cases: Euclidean distance of Cell Painting phenotypic profile (signed KS, 77 features) to DMSO centroid (dimensionless distance); 5 or 10 uM (library dependent); higher = stronger phenotypic change vs DMSO (phenoactivity)
# Settings in all cases: 48 h
# 786-O = tested on: 786-O
# Summary of the method: (§1)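 Five cancer lines, together with a healthy fibroblast line, received library compounds for 48 h at a library-dependent 10 or 5 uM and 0.1% DMSO final. Harmony then derived 77 features from confocal 20X images (9 fields/well) of the stained cells, scoring each as a signed Kolmogorov-Smirnov statistic against same-plate vehicle wells. After plate-position correction, correlation weighting and replicate averaging at the top dose, phenoactivity was taken as each profile's Euclidean distance to the median vehicle profile.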
# A549 = tested on: A549
# Summary of the method: as §1
# DU145 = tested on: DU145
# Summary of the method: as §1
# FB = tested on: FB
# Summary of the method: as §1
# HEPG2 = tested on: HEPG2
# Summary of the method: as §1
# OVCAR4 = tested on: OVCAR4
# Summary of the method: as §1
SMILES,Euclidean distance (786-O),Euclidean distance (A549),Euclidean distance (DU145),Euclidean distance (FB),Euclidean distance (HEPG2),Euclidean distance (OVCAR4)
CC1(C)S[C@@H]2[C@H](NC(=O)COc3ccccc3)C(=O)N2[C@H]1C(=O)O [Penicillin V potassium salt],1.25,1.22,1.35,0.767,0.481,1.67
Cn1cc(-c2cnn3c(N)c(Br)c([C@@H]4CCCNC4)nc23)cn1,2.18,1.1,1.19,2.96,1.35,2.36
CN(CCCCCCCCCCN(C)C(=O)Oc1cccc([N+](C)(C)C)c1)C(=O)Oc1cccc([N+](C)(C)C)c1 [Demecarium Bromide],0.786,0.898,0.6,1.07,1.17,1.24
Nc1nc(=O)[nH]cc1F [Flucytosine],1.25,1.12,0.998,1.16,0.392,0.975
O=c1[nH]c(=O)n([C@H]2C[C@H](O)[C@@H](CO)O2)cc1/C=C/Br [Brivudine],1.21,0.849,0.765,1.07,0.725,0.962
Nc1cc(F)ccc1NC(=O)c1ccc(CNC(=O)/C=C/c2cccnc2)cc1 [Tucidinostat (Chidamide)],3.36,2.59,2.35,3.31,3.09,2.66
O=C1c2c(O)ccc(O)c2C(=O)c2c(NCCNCCO)ccc(NCCNCCO)c21 [Mitoxantrone 2HCl],5.6,5.26,4.77,7.28,5.09,5.15
O=c1[nH]c(=O)n([C@H]2C[C@H](O)[C@@H](CO)O2)cc1I [Idoxuridine],2.71,1.26,2.3,1.41,1.5,1.42
O=C(Nc1cccc2c(=O)cc(-c3nnn[nH]3)oc12)c1ccc(OCCCCc2ccccc2)cc1 [Pranlukast],0.942,1.36,0.906,0.842,1.13,0.86
C[C@H](Cc1cc2c(c(C(N)=O)c1)N(CCCO)CC2)NCCOc1ccccc1OCC(F)(F)F [Silodosin],2.28,1.27,1.57,2.6,2.41,1.57
CC(C)(F)C[C@H](N[C@@H](c1ccc(-c2ccc(S(C)(=O)=O)cc2)cc1)C(F)(F)F)C(=O)NC1(C#N)CC1 [Odanacatib (MK-0822)],0.533,2.1,0.7,0.656,1.37,0.985
Nc1cc(C(F)(F)F)c(-c2cc(N3CCOCC3)nc(N3CCOCC3)n2)cn1 [Buparlisib (BKM120. NVP-BKM120)],2.55,3.38,2.88,2.98,2.83,3.29
C[C@]12CCC(=O)C=C1CC[C@@H]1[C@@H]2[C@@H](O)C[C@@]2(C)[C@H]1CC[C@]2(O)C(=O)CO [Hydrocortisone],0.925,1.63,2.09,1.56,0.62,2.31
CC(=O)NO [Acetohydroxamic acid],1.37,1.28,0.954,1.17,0.648,0.776
O=c1ccn([C@@H]2O[C@H](COP(=O)(O)OP(=O)(O)OP(=O)(O)OP(=O)(O)OC[C@H]3O[C@@H](n4ccc(=O)[nH]c4=O)[C@H](O)[C@@H]3O)[C@@H](O)[C@H]2O)c(=O)[nH]1 [Diquafosol Tetrasodium],0.977,0.68,0.599,1.1,0.787,1.2
COc1ccnc(C[S+]([O-])c2nc3cc(-n4cccc4)ccc3[nH]2)c1C (stereo not drawn) [Ilaprazole sodium],1.23,0.928,0.81,0.764,0.518,1.26
CC[C@H]1OC(=O)[C@H](C)[C@@H](O[C@H]2C[C@@](C)(OC)[C@@H](O)[C@H](C)O2)[C@H](C)[C@@H](O[C@@H]2O[C@H](C)C[C@H](N(C)C)[C@H]2O)[C@](C)(O)C[C@@H](C)C(=O)[C@H](C)[C@H]2OC(=O)O[C@@]21C [Erythromycin Cyclocarbonate],1.11,1.33,0.736,0.984,1.01,0.912
CCCSc1nc(N[C@@H]2C[C@H]2c2ccc(F)c(F)c2)c2nnn([C@@H]3C[C@H](OCCO)[C@@H](O)[C@H]3O)c2n1 [Ticagrelor],0.66,1.41,1.07,0.885,0.977,1.37
COC(=O)[C@]12CCC(C)(C)C[C@H]1[C@H]1C(=O)C=C3[C@@]4(C)C=C(C#N)C(=O)C(C)(C)[C@@H]4CC[C@@]3(C)[C@]1(C)CC2 [Bardoxolone Methyl],5.4,5.71,5.63,2.1,4.01,6.33
N#Cc1cc(NC(=O)C(=O)O)c(Cl)c(NC(=O)C(=O)O)c1 [Lodoxamide Tromethamine],1.61,1.34,0.792,1.06,0.894,1.01
COC(=O)Nc1ccc(-c2nc(N3CCOCC3)c3cnn(C4CCN(C(=O)OC)CC4)c3n2)cc1,1.52,2.8,1.17,2.27,1.92,4
N=C(NCCCCCCNC(=N)NC(=N)Nc1ccc(Cl)cc1)NC(=N)Nc1ccc(Cl)cc1 [Chlorhexidine],2.05,3.54,1.97,2.12,2.92,3.25

SMILES,Euclidean distance (786-O),Euclidean distance (A549),Euclidean distance (DU145),Euclidean distance (FB),Euclidean distance (HEPG2),Euclidean distance (OVCAR4)
CC1=C(CC(=O)O)c2cc(F)ccc2/C1=C\c1ccc([S+](C)[O-])cc1 (stereo not drawn) [Sulindac],0.824,0.664,0.975,0.812,1.5,1.26
Cn1c(=O)c2[nH]c(Br)nc2n(C)c1=O [Pamabrom],0.794,0.799,1.56,1.18,0.337,0.81
CC(C)(C)c1nc(-c2cccc(NS(=O)(=O)c3c(F)cccc3F)c2F)c(-c2ccnc(N)n2)s1,1.53,1.16,1.31,3.02,1.45,1.03
CCCc1cc(C)[nH]c(=O)c1CNC(=O)c1cc(-c2ccc(N3CCN(C(C)C)CC3)nc2)cc2c1cnn2C(C)C,1.57,1.62,1.42,2.34,1.03,1.18
CCOc1cc([C@@H](CS(C)(=O)=O)N2C(=O)c3cccc(NC(C)=O)c3C2=O)ccc1OC,1.2,0.481,1.78,0.934,0.783,0.611
CCC(=O)O[C@@H]1CC(=O)O[C@H](C)C/C=C/C=C/[C@H](O)[C@H](C)C[C@H](CC=O)[C@H](O[C@@H]2O[C@H](C)[C@@H](O[C@H]3C[C@@](C)(O)[C@@H](OC(=O)CC)[C@H](C)O3)[C@H](N(C)C)[C@H]2O)[C@H]1OC [Midecamycin],0.98,1.59,0.874,1.31,1.08,1.07
CCOc1ccc(Cc2cc([C@]34OC[C@](CO)(O3)[C@@H](O)[C@H](O)[C@H]4O)ccc2Cl)cc1 [Ertugliflozin],1.45,0.762,1.22,0.862,0.465,1.23
CC(C)N1CCN(c2ccc(OCC3COC(Cn4cncn4)(c4ccc(Cl)cc4Cl)O3)cc2)CC1 (stereo not drawn) [Terconazole],1.82,2.07,1.88,1.04,0.664,1.06
CC(CCc1ccc(O)cc1)NCC(O)c1ccc(O)cc1 (stereo not drawn) [Ractopamine HCl],0.802,0.83,0.987,1.14,0.522,1.07
Cc1nnc(NS(=O)(=O)c2ccc(N)cc2)s1 [Sulfamethizole],1.54,0.798,1.76,0.908,0.498,1.11
CNC(=O)c1ccc(N2C(=S)N(c3ccc(C#N)c(C(F)(F)F)c3)C(=O)C2(C)C)cc1F [Enzalutamide (MDV3100)],0.957,1.37,1.2,1.38,0.965,1.18
CC(=O)O[C@]1(C(C)=O)CC[C@H]2[C@@H]3C[C@H](C)C4=CC(=O)CC[C@]4(C)[C@H]3CC[C@@]21C [Medroxyprogesterone acetate],1.02,1.4,1.65,1.31,1,1.06
CC1(C)O[C@@H]2C[C@H]3[C@@H]4CCC5=CC(=O)C=C[C@]5(C)[C@H]4[C@@H](O)C[C@]3(C)[C@]2(C(=O)CO)O1 [Desonide],1.09,1.9,2.27,1.55,0.639,1.61
O=C(COc1cccc2c(=O)[nH]ccc12)c1ccccc1,1.49,1.09,0.747,0.832,0.68,0.6
Nc1nc(=O)n([C@@H]2CS[C@H](CO)O2)cc1F [Emtricitabine],1.06,0.783,0.954,0.924,0.432,1.08
COc1cc(NS(C)(=O)=O)ccc1Nc1c2ccccc2nc2ccccc12 [Amsacrine hydrochloride],3.5,3.49,4.13,3.04,3.28,3.46
OCCOc1ccc(/C(=C(/CCCl)c2ccccc2)c2ccccc2)cc1 [Ospemifene],0.936,1.29,0.819,0.945,1.26,1.06
CCOC(=O)[C@H](CCc1ccccc1)N[C@H]1CS[C@H](c2cccs2)CN(CC(=O)O)C1=O [Temocapril HCl],0.717,0.454,0.716,0.895,0.434,0.878
COc1ccc(-c2coc3cc(O)ccc3c2=O)cc1 [Formononetin],0.921,0.857,0.599,1.07,0.662,1.13
CC(C)OC(=O)CCC/C=C\C[C@@H]1[C@@H](/C=C/[C@@H](O)COc2cccc(C(F)(F)F)c2)[C@H](O)C[C@@H]1O [Travoprost],0.945,0.886,0.732,1.11,1.07,1.25
CC(C(=O)O)c1ccc2c(c1)Cc1cccnc1O2 (stereo not drawn) [Pranoprofen],1.12,0.714,1.29,1.04,0.599,0.996
